This is an account of results in PubChem BioAssay.

For part of these data: Results with a measured potency or affinity are listed apart. Active and inactive are the calls of the source.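 Rule for the calls, unless noted: active = fitted half-maximal concentration within 10 nM to 100 µM, steepness 0.5 to 2, significant signal drop, low assay interference; inactive = the rest.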

Assay [1] addresses Cell division control protein 42 homolog (Homo sapiens) (UniProt P60953). Nature of the assay: activated mutant Cdc42 GTP-binding inhibitors, dose response, biochemical, multiplex bead flow cytometry, Bodipy-FL-GTP (AID 1333;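 active = fitted half-maximal concentration within the tested dose range, moderate curve steepness, a statistically real signal drop, and little compound fluorescence or tag-binding interference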). For orientation: A flow cytometer gives signals particle by particle.
Assay [2] shares this target. Nature of the assay: wildtype Cdc42 GTP-binding inhibitors, dose response, biochemical, multiplex bead flow cytometry, Bodipy-FL-GTP (AID 1334;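 active = fitted half-maximal concentration within the tested range, moderate curve steepness, significant signal drop, and little compound fluorescence or bead-linkage interference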). Conditions: bead-based flow cytometry, Bodipy-FL-GTP binding to GST-Cdc42; at 100 µM (top of the series) unless noted.
For assay [3], the target named is GTPase HRas (Homo sapiens) (UniProt P01112). Kind of assay: inhibitors of GTP binding to wildtype Ras, dose response, biochemical, multiplex bead flow cytometry (AID 1335). Conditions: bead-based flow cytometry, Bodipy-GTP binding to GST-Ras; at 100 µM (top of the series) unless noted.
Sequence of GTPase HRas (Homo sapiens) (P01112 whole entry, looked up): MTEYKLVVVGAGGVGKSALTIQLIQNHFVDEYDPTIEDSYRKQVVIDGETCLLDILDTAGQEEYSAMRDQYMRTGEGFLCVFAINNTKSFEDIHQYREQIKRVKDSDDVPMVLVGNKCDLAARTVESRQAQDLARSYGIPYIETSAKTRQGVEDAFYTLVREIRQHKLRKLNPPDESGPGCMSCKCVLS
The test system of assay [4] is Ras-related protein Rab-7a (dog), GTP binding. Nature of the assay: Rab7 GTP binding inhibitors, potency, dose response, biochemical, wildtype, multiplex bead flow cytometry (AID 1336; call rule not given here).
In assay [5] the target is Ras-related C3 botulinum toxin substrate 1 (Homo sapiens) (UniProt P63000). Nature of the assay: wildtype Rac1 GTP binding inhibitors, dose response, biochemical, multiplex bead flow cytometry (AID 1340;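 active = dose curve with midpoint inside tested range, moderate steepness, plateau gap beyond fit error, low compound glow and bead-link interference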). Conditions: GST-Rac1 beads, Bodipy-FL-GTP binding; at 100 µM (top of the series) unless noted.
Assay [6] deals with GTPase HRas (Homo sapiens) (UniProt P01112). Nature of the assay: activated Ras mutant GTP binding inhibitors, dose response, biochemical, multiplex bead flow cytometry (AID 1341;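 active = dose-response curve with midpoint inside the tested range, moderate steepness, significant amplitude and little compound fluorescence or bead-attachment interference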;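 note: GST-tagged constitutively activated Ras mutant immobilized on beads and multiplexed with other GTPases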).

Sequence of Cell division control protein 42 homolog (Homo sapiens) (P60953 whole entry, looked up): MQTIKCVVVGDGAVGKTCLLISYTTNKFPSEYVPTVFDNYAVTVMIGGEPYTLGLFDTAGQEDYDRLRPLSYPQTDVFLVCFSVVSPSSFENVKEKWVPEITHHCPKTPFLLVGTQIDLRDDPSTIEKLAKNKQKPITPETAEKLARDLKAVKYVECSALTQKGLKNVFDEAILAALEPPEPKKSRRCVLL

As for `Cc1cc(C(=O)CN2C(=O)C(=O)N(Cc3ccccc3)C2=O)c(C)n1-c1ccccc1F`, the outcome in assay [1], in assay [4] and in assay [6] was inactive. Moreover, in assay [2], the fluorescence, percent of control (lower = inhibition) amounted to 34.9%. The compound also gave a GTP binding, percent of control in assay [3] of 81.4%. This compound also registered a GTP binding signal, raw median fluorescence (lower = inhibition) (MCF (arbitrary fluorescence units)) in assay [5] of 260.
For the compound `CSc1nsc(SC)c1NC(=O)OC1CCCCC1`, the call in assay [1], in assay [4] and in assay [6] was inactive. In addition, the fluorescence, percent of control (lower = inhibition) in assay [2] turned out to be 43%. Further, the GTP binding, percent of control in assay [3] amounted to 63.4%. The GTP binding signal, raw median fluorescence (lower = inhibition) (MCF (arbitrary fluorescence units)) in assay [5] came to 196.
Turning to `Cc1ccccc1OCCn1cc(C(=O)O)c2cccc(C)c21`, the call in assay [1], in assay [4] and in assay [6] was inactive. Further, the fluorescence, percent of control (lower = inhibition) in assay [2] was 53.7%. The compound also came in with a GTP binding, percent of control in assay [3] of 200%. Further, in assay [5], the GTP binding signal, raw median fluorescence (lower = inhibition) (MCF (arbitrary fluorescence units)) came out at 53.4.
On to `CCC(C)C(=O)Nc1ccc(OC)cc1OC` (stereo unspecified), for which the outcome in assay [1], in assay [4] and in assay [6] was inactive. The fluorescence, percent of control (lower = inhibition) in assay [2] stood at 92.4%. Besides, the GTP binding, percent of control in assay [3] was 161%. Moreover, the GTP binding signal, raw median fluorescence (lower = inhibition) (MCF (arbitrary fluorescence units)) in assay [5] was 186.
`COc1ccc2nc(/C(C#N)=C\c3ccc(C(=O)O)cc3)[nH]c2c1`: the compound was called inactive in assay [1], in assay [4] and in assay [6]. Further, in assay [2], the fluorescence, percent of control (lower = inhibition) is 31.4%. This compound had a GTP binding, percent of control in assay [3] of 72.6%. This compound returned a GTP binding signal, raw median fluorescence (lower = inhibition) (MCF (arbitrary fluorescence units)) in assay [5] of 189.
Turning to `Cc1ccc(NC(=S)NNC(=O)c2cn(C)nc2C)cc1`, the compound was classed as inactive in assay [1], in assay [4] and in assay [6]. Besides, the fluorescence, percent of control (lower = inhibition) in assay [2] amounted to 83.7%. This compound returned a GTP binding, percent of control in assay [3] of 166%. For the same compound, in assay [5], the GTP binding signal, raw median fluorescence (lower = inhibition) (MCF (arbitrary fluorescence units)) was 180.
On to `O=C(/C=C/c1ccc(N2CCC(c3ccccc3)=N2)cc1)c1ccccc1`, for which the call in assay [1], in assay [4] and in assay [6] was inactive. The fluorescence, percent of control (lower = inhibition) in assay [2] came out at 344%. The GTP binding, percent of control in assay [3] came out at 394%. This compound also showed a GTP binding signal, raw median fluorescence (lower = inhibition) (MCF (arbitrary fluorescence units)) in assay [5] of 651.
Consider `COc1cccc(OCc2c(C)cccc2C)c1C(=O)O`, for which the outcome in assay [1], in assay [4] and in assay [6] was inactive. Moreover, in assay [2], the fluorescence, percent of control (lower = inhibition) was determined as 56.5%. Further, the GTP binding, percent of control in assay [3] turned out to be 209%. Besides, the GTP binding signal, raw median fluorescence (lower = inhibition) (MCF (arbitrary fluorescence units)) in assay [5] turned out to be 52.5.
Consider `CCC(=O)N=C1SC2CS(=O)(=O)CC2N1c1cccc(OC)c1` (stereo unspecified), for which the result in assay [1], in assay [4] and in assay [6] was inactive. Further, in assay [2], the fluorescence, percent of control (lower = inhibition) amounted to 89%. The GTP binding, percent of control in assay [3] is 162%. The compound further registered a GTP binding signal, raw median fluorescence (lower = inhibition) (MCF (arbitrary fluorescence units)) in assay [5] of 180.
Take `COC(CNC(=O)C1CCCN1C(=O)OCc1ccccc1)OC` (stereo unspecified): the compound was classed as inactive in assay [1], in assay [4] and in assay [6]. In addition, in assay [2], the fluorescence, percent of control (lower = inhibition) was found to be 46.2%. Besides, the GTP binding, percent of control in assay [3] turned out to be 90.5%. Further, the GTP binding signal, raw median fluorescence (lower = inhibition) (MCF (arbitrary fluorescence units)) in assay [5] worked out at 333.
For `CC(=O)NC1CC2CCCC(C1)N2C(=O)Nc1ccccc1` (stereo unspecified), the call in assay [1], in assay [4] and in assay [6] was inactive. Further, the fluorescence, percent of control (lower = inhibition) in assay [2] turned out to be 88.1%. This compound also returned a GTP binding, percent of control in assay [3] of 152%. In assay [5], this compound yielded a GTP binding signal, raw median fluorescence (lower = inhibition) (MCF (arbitrary fluorescence units)) of 217.
Regarding `O=C(CN1CCN(CCOCCO)CC1)N1c2ccccc2Sc2ccc(Cl)cc21`, the compound was classed as inactive in assay [1], in assay [4] and in assay [6]. Moreover, the fluorescence, percent of control (lower = inhibition) in assay [2] amounted to 37.7%. The GTP binding, percent of control in assay [3] came out at 82.2%. In assay [5], this compound had a GTP binding signal, raw median fluorescence (lower = inhibition) (MCF (arbitrary fluorescence units)) of 266.
`Oc1ccc(NC(=S)N=Nc2c(O)[nH]c3ccccc23)cc1`: the result in assay [1], in assay [4] and in assay [6] was inactive. For the same compound, the fluorescence, percent of control (lower = inhibition) in assay [2] is 16.7%. In addition, the GTP binding, percent of control in assay [3] is 62.5%. For the same compound, the GTP binding signal, raw median fluorescence (lower = inhibition) (MCF (arbitrary fluorescence units)) in assay [5] was found to be 62.8.
Take `Oc1ccc(/C=N/NC(=S)N/N=C/c2ccc(O)cc2)cc1`: the outcome in assay [1], in assay [4] and in assay [6] was inactive. In addition, the fluorescence, percent of control (lower = inhibition) in assay [2] is 45%. The compound also came in with a GTP binding, percent of control in assay [3] of 88.4%. In assay [5], this compound gave a GTP binding signal, raw median fluorescence (lower = inhibition) (MCF (arbitrary fluorescence units)) of 177.
Regarding `COc1cc(/C=C(/C#N)c2nc3ccccc3[nH]2)ccc1OCc1ccc(C(=O)O)o1`, the compound was classed as inactive in assay [1], in assay [4] and in assay [6]. Also, the fluorescence, percent of control (lower = inhibition) in assay [2] was 21.9%. This compound also gave a GTP binding, percent of control in assay [3] of 59.6%. The compound further displayed a GTP binding signal, raw median fluorescence (lower = inhibition) (MCF (arbitrary fluorescence units)) in assay [5] of 116.
`CCC(Oc1ccc2ccccc2c1)C(=O)O` (stereo unspecified): the call in assay [1], in assay [4] and in assay [6] was inactive. For the same compound, in assay [2], the fluorescence, percent of control (lower = inhibition) was 123%. This compound also yielded a GTP binding, percent of control in assay [3] of 156%. In assay [5], the GTP binding signal, raw median fluorescence (lower = inhibition) (MCF (arbitrary fluorescence units)) is 190.
